PubChem BioAssay AID1159580 (chemical genetic matrix, 2015)
“And” between values parts separate entries of the source, which are not always exact repeats. Identical values can stand only once. The campaign covered roughly 5,500 compounds. About 2,000 (36%) were called active. Inconclusive results (about 18%) are left out. Rule as the data show it: active = normalized growth mostly below about 0.91 (no sharp cut-off); inconclusive = no clear call, values can overlap the other calls; inactive = mostly above about 0.92. The list shows a part of the results.

Assay: chemical genetic growth profiling, strain panel (AID 1159580);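 also: tested at 20 µM; growth read once vehicle control cultures reached saturation at 30 °C; 1 = growth at the plate median or of vehicle wells; lower values mean less growth of the strain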
Conditions: S. cerevisiae deletion strains, growth OD

Measured: normalized growth

CCC1(c2ccccc2)C(=O)NCNC1=O
inactive: locus YAL013W, strain DEP1, hits give low values 1.01 | locus YAL021C, strain ccr4, hits give low values 1 | locus YAL026C, strain drs2, hits give low values 0.991 | locus YAL030W, strain snc1, hits give low values 1.01 | locus YAL040C, strain CLN3, hits give low values 0.982 | locus YBL061C, strain skt5, hits give low values 1.01 | locus YBR009C, strain hhf1, hits give low values 0.997 | locus YBR021W, strain FUR4, hits give low values 1 | locus YBR023C, strain chs3, hits give low values 1.01 | locus YBR171W, strain sec66, hits give low values 0.991 | locus YBR229C, strain ROT2, hits give low values 1 | locus YBR231C, strain swc5, hits give low values 1 | locus YBR279W, strain paf1, hits give low values 1.02 | locus YCL011C, strain gbp2, hits give low values 0.978 | locus YCL016C, strain dcc1, hits give low values 1.01 | locus YCL029C, strain bik1, hits give low values 0.994 | locus YCL061C, strain MRC1 (second series), hits give low values 0.993 | locus YCL061C, strain MRC1, hits give low values 0.988 | locus YCL069W, strain vba3, hits give low values 0.99 | locus YCR088W, strain abp1, hits give low values 0.984 | locus YDL005C, strain med2, hits give low values 1.01 | locus YDL035C, strain GPR1, hits give low values 1.01 | locus YDL040C, strain nat1, hits give low values 1.01 | locus YDL074C, strain BRE1, hits give low values 1.01 | locus YDL101C, strain DUN1, hits give low values 1.01 | locus YDL134C, strain PPH21, hits give low values 0.998 | locus YDL185W, strain tfp1, hits give low values 0.991 | locus YDL192W, strain arf1, hits give low values 0.999 | locus YDR001C, strain nth1, hits give low values 0.987 | locus YDR069C, strain doa4, hits give low values 0.998 | locus YDR101C, strain arx1, hits give low values 1.01 | locus YDR137W, strain rgp1, hits give low values 1.02 | locus YDR150W, strain NUM1, hits give low values 0.992 | locus YDR159W, strain sac3, hits give low values 0.994 | locus YDR162C, strain NBP2, hits give low values 1.01 | locus YDR195W, strain ref2 0.992 | locus YDR297W, strain sur2, hits give low values 1.01 | locus YDR318W, strain mcm21, hits give low values 1 | locus YDR334W, strain swr1, hits give low values 1 | locus YDR335W, strain msn5, hits give low values 1.01 | locus YDR363W, strain ESC2, hits give low values 0.969 | locus YDR388W, hits give low values 0.998 | locus YDR392W, strain spt3, hits give low values 0.958 | locus YDR502C, strain sam2, hits give low values 1 | locus YEL003W, strain gim4, hits give low values 0.975 | locus YEL037C, strain rad23, hits give low values 0.98 | locus YEL061C, strain CIN8 (second series), hits give low values 0.982 | locus YEL061C, strain CIN8, hits give low values 1 | locus YER002W, strain NOP16, hits give low values 0.988 | locus YER015W, strain faa2, hits give low values 0.99 | locus YER016W, strain bim1, hits give low values 1 | locus YER110C, hits give low values 1 | locus YER111C, strain swi4, hits give low values 0.99 | locus YER155C, strain BEM2 (second series), hits give low values 0.951 | locus YER155C, strain BEM2, hits give low values 0.998 | locus YER167W, strain BCK2, hits give low values 1 | locus YFR010W, strain ubp6, hits give low values 1 | locus YGL078C, strain dbp3, hits give low values 0.992 | locus YGL086W, strain mad1, hits give low values 1 | locus YGL167C, strain pmr1, hits give low values 1.01 | locus YGL173C, strain kem1, hits give low values 1 | locus YGL227W, strain vid30, hits give low values 0.98 | locus YGL240W, strain doc1, hits give low values 0.997 | locus YGL248W, strain PDE1, hits give low values 1 | locus YGL253W, strain hxk2, hits give low values 1 | locus YGR078C, strain PAC10, hits give low values 1.01 | locus YGR135W, strain pre9, hits give low values 0.995 | locus YGR252W, strain gcn5, hits give low values 0.987 | locus YHR013C, strain ard1, hits give low values 1.01 | locus YHR027C, strain rpn1, hits give low values 1.01 | locus YHR030C, strain SLT2, hits give low values 1 and 1.02 | locus YHR079C, strain IRE1 (second series), hits give low values 0.995 | locus YHR079C, strain IRE1, hits give low values 0.993 | locus YHR094C, strain hxt1, hits give low values 0.995 | locus YHR129C, strain ARP1, hits give low values 1.01 | locus YHR142W, strain chs7, hits give low values 1 | locus YHR200W, strain rpn10, hits give low values 0.995 | locus YIL066C, strain RNR3, hits give low values 1.01 | locus YIL073C, strain SPO22, hits give low values 1 | locus YIL125W, strain kgd1, hits give low values 1 | locus YIR030C, strain dcg1, hits give low values 0.997 | locus YJL092W, strain hpr5, hits give low values 0.975 | locus YJL095W, strain BCK1 (second series), hits give low values 1.01 | locus YJL095W, strain BCK1, hits give low values 1.01 and 1.02 | locus YJL115W, strain asf1, hits give low values 0.988 | locus YJL129C, strain trk1, hits give low values 0.967 | locus YJL134W, strain LCB3, hits give low values 1.01 | locus YJL154C, strain vps35, hits give low values 0.976 | locus YJL164C, strain tpk1, hits give low values 1 | locus YJL166W, strain qcr8, hits give low values 1.04 | locus YJL168C, strain set2, hits give low values 0.996 | locus YJL187C, strain SWE1 (second series), hits give low values 1.01 | locus YJL187C, strain SWE1, hits give low values 1.02 | locus YJR043C, strain POL32, hits give low values 1 | locus YJR066W, strain TOR1, hits give low values 0.967
